Values joined by “and” are separate entries in the source; they are usually repeats but may differ in a detail not shown here. Equal values may be shown once. Results filed as inconclusive are left out. A structure can be active in one record and inactive in another. Active and inactive are the calls of the source. How the source made its calls: active means hit-call score of the fitted dose curve at least 0.9, where 1 is the maximum; inconclusive means response in the unintended direction; inactive means score below 0.9.
Test system: not listed separately
Assay: TOX21_p53_BLA_p5_viability: Viability Assessment in the Tox21 HCT-116 p53 Agonism Beta-lactamase Assay, Phase 5 (AID 2283600)
Outline: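 Viability came from CellTiter-Glo ATP luminescence, read after 30 min at room temperature. Before this, HCT-116 p53-bla cells (4000/well) had 16 hours of compound exposure at 37C, with DMSO stocks diluted 217-fold on transfer.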
For `CC(=O)CC(C)C`, the outcome was “inactive”. With `CCCCCCOC(=O)c1ccc(O)cc1` the outcome was “inactive”. In the case of `CN(C)c1ccc(C(=C2C=CC(=[N+](C)C)C=C2)c2ccccc2)cc1`, the outcome was “inactive”. For `CC(C)(C)c1ccc(O)c(O)c1`, the outcome was “inactive”. For `O=C1OC(=O)c2cc(-c3ccc4c(c3)C(=O)OC4=O)ccc21`, the outcome was “inactive”. With `CCOCCOCC` the outcome was “inactive”. For `Nc1ccc(O)c(C(=O)O)c1`, the outcome was “inactive”. For `O=S(=O)(O)c1ccc2cc(O)ccc2c1`, the outcome was “inactive”. For `CC1=CC(=O)c2ccccc2C1=O`, the AC50 was 37.9 µM (active) and the outcome was “inactive”. With `O=C(Nc1ccc(Cl)c(Cl)c1)c1cc(Cl)cc(Cl)c1O` the outcome was “inactive”. With `Cc1cc(=O)oc2cc(O)ccc12` the outcome was “inactive”. In the case of `C[C@]12CC[C@@H]3c4ccc(O)cc4CC[C@H]3[C@@H]1CC[C@@H]2OC(=O)CCC1CCCC1`, the outcome was “inactive”. For `CCCCCCCCCCCCCCCCCC[N+](C)(C)Cc1ccccc1`, the AC50 was 15 µM (active). With `CCC(=O)C=Cc1ccc(OC)cc1` the outcome was “inactive”. For `CCCCCCc1ccc(N)cc1`, the outcome was “inactive”. In the case of `C[C@]12CC[C@@H]3c4ccc(O)cc4CC[C@H]3[C@@H]1C[C@@H](O)[C@@H]2O`, the outcome was “inactive”. In the case of `CCCCCCCCCC=CCC1CC(=O)OC1=O` (stereo unspecified), the outcome was “inactive”. In the case of `CNNCc1ccc(C(=O)NC(C)C)cc1`, the outcome was “inactive”. For `COCN(COC)c1nc(N(COC)COC)nc(N(COC)COC)n1`, the outcome was “inactive”. With `CCCCCC(C)OC(=O)COc1ccc(Cl)c2cccnc12` (stereo unspecified) the outcome was “inactive”. With `COc1ccccc1NC(=O)c1cc2ccccc2cc1O` the outcome was “inactive”. With `O=C(NO)c1ccccc1` the outcome was “inactive”. With `O=C1c2ccccc2C(=O)c2c(O)c(O)cc(O)c21` the outcome was “inactive”. With `O=C1OC2(c3ccccc31)c1cc(I)c(O)c(I)c1Oc1c2cc(I)c(O)c1I` the outcome was “inactive”. For `CCOC(C)=O`, the outcome was “inactive”.

Target: Cellular tumor antigen p53 (Homo sapiens) (UniProt P04637)
Sequence (P04637 whole entry, looked up): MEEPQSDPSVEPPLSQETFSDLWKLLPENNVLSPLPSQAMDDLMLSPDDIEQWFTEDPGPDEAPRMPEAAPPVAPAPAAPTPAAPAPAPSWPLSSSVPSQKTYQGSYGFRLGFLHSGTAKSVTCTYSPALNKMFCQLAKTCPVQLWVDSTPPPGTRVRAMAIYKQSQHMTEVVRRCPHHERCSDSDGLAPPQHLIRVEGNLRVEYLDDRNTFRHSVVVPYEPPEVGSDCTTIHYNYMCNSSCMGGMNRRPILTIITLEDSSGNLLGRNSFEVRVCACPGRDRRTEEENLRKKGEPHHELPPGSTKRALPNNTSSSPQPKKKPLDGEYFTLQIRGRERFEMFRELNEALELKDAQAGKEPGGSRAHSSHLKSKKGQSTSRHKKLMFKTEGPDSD
Assay: TOX21_p53_BLA_p4_ratio: Tox21 HCT-116 p53 Agonism Beta-lactamase Assay, Ratio, Phase 4 (AID 2283601)
Outline: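 Signal is the blue/green (460nm/530nm) ratio of cleaved versus uncleaved CCF4-AM substrate, read after 2 h substrate loading. Cells were HCT116 carrying the p53-responsive beta-lactamase reporter, dosed 16 h at 37C, 5% CO2; CellTiter-Glo measured in parallel.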
With `CC(=O)CC(C)C` the outcome was “inactive”. With `CCCCCCOC(=O)c1ccc(O)cc1` the AC50 was 67.3 µM (active) and 80 µM (active). For `CN(C)c1ccc(C(=C2C=CC(=[N+](C)C)C=C2)c2ccccc2)cc1`, the AC50 was 15.8 µM (active) and the outcome was “inactive”. For `CC(C)(C)c1ccc(O)c(O)c1`, the outcome was “inactive”. For `NC(=NCCCCCCN=C(N)/N=C(\N)Nc1ccc(Cl)cc1)/N=C(\N)Nc1ccc(Cl)cc1`, the AC50 was 71.4 µM (active) [middle of 5 runs]. With `O=C1OC(=O)c2cc(-c3ccc4c(c3)C(=O)OC4=O)ccc21` the outcome was “inactive”. In the case of `O=S(=O)(O)c1ccc2cc(O)ccc2c1`, the outcome was “inactive”. For `CC1=CC(=O)c2ccccc2C1=O`, the outcome was “inactive”. With `O=C(Nc1ccc(Cl)c(Cl)c1)c1cc(Cl)cc(Cl)c1O` the AC50 was 2.77 µM (active). In the case of `Cc1cc(=O)oc2cc(O)ccc12`, the AC50 was 53.2 µM (active) and 54.1 µM (active) and the outcome was “inactive”. In the case of `C[C@]12CC[C@@H]3c4ccc(O)cc4CC[C@H]3[C@@H]1CC[C@@H]2OC(=O)CCC1CCCC1`, the outcome was “inactive”. For `CCCCCCCCCCCCCCCCCC[N+](C)(C)Cc1ccccc1`, the AC50 was 69.6 µM (active). In the case of `CCC(=O)C=Cc1ccc(OC)cc1`, the outcome was “inactive”. In the case of `CCCCCCc1ccc(N)cc1`, the outcome was “inactive”. For `C[C@]12CC[C@@H]3c4ccc(O)cc4CC[C@H]3[C@@H]1C[C@@H](O)[C@@H]2O`, the outcome was “inactive”. In the case of `CCCCCCCCCC=CCC1CC(=O)OC1=O` (stereo unspecified), the outcome was “inactive”. With `CNNCc1ccc(C(=O)NC(C)C)cc1` the outcome was “inactive”. For `COc1ccccc1NC(=O)c1cc2ccccc2cc1O`, the AC50 was 36.1 µM (active). For `O=C(NO)c1ccccc1`, the outcome was “inactive”. For `O=C1c2ccccc2C(=O)c2c(O)c(O)cc(O)c21`, the AC50 was 50.1 µM (active). With `O=C1OC2(c3ccccc31)c1cc(I)c(O)c(I)c1Oc1c2cc(I)c(O)c1I` the AC50 was 73.9 µM (active) and the outcome was “inactive”. For `CCOC(C)=O`, the outcome was “inactive”.

Source: PubChem BioAssay (EPA / NIEHS)
